Source: PubChem
Shown are actives, neighbours in structure and some others; about 3.2% of the full set was active somewhere.
AMA1-RON2 inh: disrupts binding of P. falciparum AMA1 to RON2; AlphaScreen AMA1-biotinylated RON2 peptide binding; Potency, µM (top dose mostly 58.2 µM), inactives show at the highest dose activity change, negative = inhibition, most hits filed as inhibitors; actives 0.2% (n = 360,000); AID 720542;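 further: 0% = vehicle wells and -100% = peptide control; nearly all actives have a fitted effect of over 45% in size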
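AMA1 (3D7) with his tag at 25 nM final met compounds first, then biotinylated RON2 peptide at 25 nM; detection used donor plus acceptor beads, 10 µg/mL apiece, read by AlphaScreen after 30 min at room temperature.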
AmpC inh detg: inhibitors of E. coli AmpC beta-lactamase with detergent; P00811; AmpC hydrolysis of nitrocefin, absorbance 480 nm, 0.01% Triton; Potency, µM (top dose mostly 114 µM), for the others: top-dose activity change, negative = inhibition, actives largely listed as inhibitors; actives 0.041% (n = 370,000); AID 485294;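 further: 0% = no-compound wells and -100% = no-enzyme wells; nearly all actives have a fitted effect of over 25% in size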
Target sequence (P00811 whole entry, looked up): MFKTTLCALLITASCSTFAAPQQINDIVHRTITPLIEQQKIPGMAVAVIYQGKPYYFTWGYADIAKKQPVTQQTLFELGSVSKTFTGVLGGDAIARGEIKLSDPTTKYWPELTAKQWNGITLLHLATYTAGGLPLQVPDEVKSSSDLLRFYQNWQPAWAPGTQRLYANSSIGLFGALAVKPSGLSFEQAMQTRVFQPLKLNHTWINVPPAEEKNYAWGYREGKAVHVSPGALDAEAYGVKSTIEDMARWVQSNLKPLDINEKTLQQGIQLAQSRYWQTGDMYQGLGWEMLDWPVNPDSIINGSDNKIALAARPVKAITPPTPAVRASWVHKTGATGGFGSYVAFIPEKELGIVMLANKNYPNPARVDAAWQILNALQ
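20 mM phosphate pH 7.0 + 0.01% (detergent screen) or 0.0001% Triton X-100; 5.3 nM AmpC reagent; cpd preinc 15 min RT; nitrocefin (800 uM stock) to start; A480 q20 s × 4 min; Activity was normalised to no-enzyme and no-compound control wells.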
RE007 growth inh: less growth of the S. pombe RE007 Vpr strain; AID 651644; Potency, µM (titrated, usually from 92.2 µM), without a hit: top-dose activity change, negative = less growth, most hits filed as inhibitors; actives 0.21% (n = 360,000); S. pombe RE007 Vpr strain, BacTiter-Glo ATP luminescence, 24 h; active means well fitted falling curve with a large enough effect; inconclusive means small, poorly fitted or top-dose-only effect; inactive means no such curve, though single readings can be large or run the other way; further: nearly all actives have a fitted effect of over 50% in size
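Fission yeast strain RE007, carrying one chromosomally integrated HIV-1 vpr copy, was seeded at OD 0.01 in PMG+AL medium with 23 nL pinned compound. After 24 h at 30 °C and 99% humidity, viability was read by BacTiter-Glo luminescence.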
AmpC inh no detg: blocks E. coli AmpC beta-lactamase in detergent-free assay; AmpC nitrocefin hydrolysis, absorbance 480 nm, 0.0001% Triton; Potency, µM (highest dose often 57.1 µM), for inactives: at the top dose activity change, negative = inhibition, most hits filed as inhibitors; actives 0.52% (n = 330,000);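 further: plate controls were no compound for no effect and no enzyme for full effect; nearly all actives have a fitted effect of over 20% in size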
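AmpC (5.3 nM in the dispensed reagent) in 20 mM phosphate pH 7.0 with 0.01% (detergent screen) or 0.0001% Triton X-100 was preincubated with compounds for 15 min at room temperature. Nitrocefin was then added from an 800 uM solution, and hydrolysis was followed at 480 nm.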
Sm TGR block: blocks Schistosoma mansoni thioredoxin glutathione reductase | Q962Y6 | purified TGR, DTNB reduction, TNB absorbance 405 nm | Potency, µM (titrated, usually from 114 µM), for the others: at the highest dose activity change, negative = inhibition, hits mostly inhibitors | actives 3% (n = 360,000) | AID 485364; further: nearly all actives have a fitted effect of over 60% in size
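First, TGR (20 nM dispensed) and NADPH were mixed with compound. Second, a 15 min room-temperature incubation followed. Third, further NADPH and then DTNB were added to start the reaction. Finally, TNB absorbance was monitored kinetically.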
* hit, by the source's call; ? = inconclusive; . = not tested or not shown; [ ] = another dose, or the depositor's remark. Unless noted, the call rests on the fitted dose curve; in most records, active means well fitted curve in the direction sought with a large enough effect; inconclusive means small, poorly fitted or top-dose-only effect, or another doubt; inactive means no such curve, though single readings can be large; an effect the other way counts as inactive or inconclusive. Unless noted, on the % scale 0 is the no-effect control and ±100 the full control effect; potency means the concentration at half of the fitted maximal effect.

SMILES	AMA1-RON2 inh	AmpC inh detg	RE007 growth inh	AmpC inh no detg	Sm TGR block
Cn1c(=O)c2c(-c3ccccc3)n3c(c2n(C)c1=O)C(c1ccccc1[N+](=O)[O-])Nc1ccccc1-3 (stereo unspecified)	.	17%	.	.	-26%
O=C(O)/C=C/C(=O)NNC(=O)c1cc(-c2ccccc2)n[nH]1	68%	-9%	11%	-40%	40µM*
COc1ccc(OC)c(NS(=O)(=O)c2cc3c(cc2Cl)N(C(C)=O)CCO3)c1	.	-1%	.	.	2.5µM*
CCOC(=O)c1ccc(NC(=O)CC2OCCN(CC)C2=O)cc1 (stereo unspecified)	-4%	0%	4.5µM*	-24%	25µM*
Cn1c(SCC(=O)N2CCCc3ccccc32)ncc(C(=O)Nc2ccc(Cl)cc2)c1=O	.	-2%	.	.	-3%
O=C1c2c(-c3ccc(Br)cc3)noc2CCN1Cc1cn(-c2ccc(Cl)cc2)nn1	-17%	.	-9%	.	.
COc1ccc(OC)c(C2CC(=O)Nc3c2c(=O)[nH]c2nc4ccccc4n32)c1 (stereo unspecified)	.	1%	.	.	7%
COc1cc(NS(=O)(=O)c2ccc(NC(=S)NC(C)=O)cc2)nc(OC)n1	8%	.	1%	.	.
O=C(c1ccc(CSc2nc3ccncc3n2Cc2cccc(F)c2)cc1)N1CCCCC1	.	-8%	.	.	-1%
COc1ccc(/C=C/C(=O)N/C(=C\c2ccco2)C(=O)NCCc2nc3ccccc3[nH]2)cc1	31%	-1%	-6%	15%	-21%
O=C(COc1ccccc1)NCCSCc1ccco1	-13%	-3%	-7%	-18%	25µM*
Cc1ncc(CO)c(/C=N/NC(=O)c2cc(Br)ccc2O)c1O	4µM*	-12%	1%	-27%	1%
Cc1c(C)[n+](=O)c2c(n1[O-])C(Br)CCC2Br (stereo unspecified)	-18%	2%	0%	-12%	40µM*
CCOC(=O)CSC1=Nc2ccccc2C2=NC(CCC(=O)NCc3ccc(OC)cc3)C(=O)N12 (stereo unspecified)	.	-5%	.	.	7%
COc1ccc2nc(N3C(=O)C(O)=C(C(=O)c4ccco4)C3c3ccc(C)o3)sc2c1 (stereo unspecified)	28%	?	-16%	-37%	32µM*
N#CCCn1cc(/C=N/O)c(-c2ccc(Cl)cc2)n1	3%	?	1%	-10%	15%
N#Cc1sc2nc(-c3ccccc3)cc(-c3ccco3)c2c1N	-28%	2%	-6%	?	40µM*
Cc1c(NC(=O)c2ccco2)cccc1-c1nc2cccnc2s1	-2%	-15%	-6%	7%	20µM*
CCc1nnc(NC(=O)c2nc(S(=O)(=O)Cc3cccc(C)c3)ncc2Cl)s1	69%	-8%	-17%	103%	16µM*
Cc1ccc(C(=O)NCc2ccco2)cc1S(=O)(=O)N1CCCC1	-5%	3%	-7%	?	40µM*
Cc1ccc(C(=O)c2ccc([N+](=O)[O-])cc2)cc1	-17%	-2%	-15%	-8%	-4%
COc1ccc(N2CCN(C(=O)Cn3c(-c4cccs4)cc4ccccc43)CC2)cc1	.	10%	.	.	1%
Cc1c(-c2ccccc2)c(=O)oc2c(CN3CCCC3)c(O)ccc12	.	-4%	.	.	0%
COc1cc2c(cc1OC)C1O[C@](CCCCN3C(=O)c4ccccc4C3=O)(C2)OC2=C1C(=O)OC1(CCCCC1)C2	.	-10%[22.9 µM]	.	-6%[11.4 µM]	4.5µM*
Cc1nn(Cc2ccccc2)c(C)c1NC(=O)c1cc(C(C)C)on1	.	1%	.	.	9%
SMILES	AMA1-RON2 inh	AmpC inh detg	RE007 growth inh	AmpC inh no detg	Sm TGR block
COc1ccc(C(=O)NC(=S)Nc2cccc3ncccc23)cc1[N+](=O)[O-]	106%	1%	-6%	-16%	6.3µM*
CCc1cc2ccccc2nc1SCC(=O)Nc1cc(OC)c(OC)cc1C(=O)O	13%	0%	-2%	8.9µM*	6%
CCN1CCN(C(=O)Cn2c(-c3cccs3)cc3cc(Cl)ccc32)CC1	.	3%	.	.	1%
O=C(NCC(c1ccco1)N1CCc2ccccc21)C(=O)Nc1ccccc1 (stereo unspecified)	-6%	?	4%	10µM*	0%
CC(Oc1ccc(F)cc1)C(=O)Nc1nc(-c2ccc(F)cc2)ns1 (stereo unspecified)	.	20%	.	.	4%
COc1ccc(C(CCN2CCN(c3ccccc3)CC2)c2c(OC)cc(OC)c3c(-c4ccccc4)cc(=O)oc23)cc1 (stereo unspecified)	?	-6%	3%	24%	12%
Cc1sc(-n2cccc2)c(C(C)NC(=O)Nc2ccccc2Cl)c1C (stereo unspecified)	.	19%	.	.	-1%
COc1ccc(C(=O)COC(=O)c2cc(-c3ccccc3)nc3c(C)cccc23)cc1	.	1%	.	.	-6%
Fc1ccc(-n2ncc3c(Nc4ccc(Oc5ccc(Cl)cc5)cc4)ncnc32)cc1	.	5%	.	.	6%
O=C(O)[C@H]1CCC(=O)N1Cc1ccco1	-16%	-3%	0%	-10%	-15%
O=C(Nc1ccccc1C(=O)Nc1ccccc1)c1ccccc1Br	-13%	.	4%	.	.
Cc1cccc(NC(=O)CSc2nnc(-c3ccco3)c(-c3ccco3)n2)c1	?	8%	9%	16µM*	3.5µM*
COc1ccc(C(=O)NCc2ccc3[nH]c(C)cc3c2)cc1OC	-2%	0%	3%	81%	14µM*
CCN(CC)CCNC(=O)Cn1nc(C)c2c(C)n(-c3ccccc3)nc2c1=O	.	-4%	.	.	2%
Cc1ccc(CN2CCNC(=O)C2CC(=O)NCCCn2ncc3ccccc32)o1 (stereo unspecified)	-15%	-3%	0%	36%	25µM*
Cc1ccc(SC[C@H](Cc2ccccc2)N2CCN(C)CCC2=O)cc1	-9%	6%	-17%	150%	40µM*
CCOc1ccc(C2/C(=C(/O)c3ccc4c(c3)CC(C)O4)C(=O)C(=O)N2CCCn2ccnc2)cc1OCC (stereo unspecified)	7%	-2%	-16%	166%	89µM*
Cn1c(=O)c(Nc2ccc(O)cc2)c2c3c(cccc31)C(=O)c1ccccc1-2	25µM*	0%	-15%	-59%	?
Cn1c(=O)[nH]c(=O)c2c1nc(Br)n2C/C=N/NC(=O)c1ccccc1	12%	-15%	-18%	-19%	-9%
Cc1cc(C)cc(NC(=O)COC(=O)c2n[nH]c3ccccc23)c1	18%	-4%	-2%	16µM*	0%
C=CCNC(=O)/C(=C/c1ccco1)NC(=O)c1ccc(Br)o1	8%	2%	3%	-24%	20µM*
CN(C)c1cc(Nc2ccc(O)cc2)c([N+](=O)[O-])c2nonc12	-3%	1%	8%	-37%	0%
COc1ccc(Nc2cc(C(=O)NCCCN(C)Cc3ccccc3)c3ccccc3n2)cc1OC	.	-3%	.	.	4%
